High-throughput results from PubChem.
rCAG binder – binders of r(CAG) RNA repeats, primary screen, biochemical, fluorescence; AID 651821, 2012; 370,000 tested, 1.3% active; inhibition, % at 3 µM; r(CAG) RNA repeat, TO-PRO-1 dye displacement fluorescence;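 active = inhibition above the plate cutoff, the mean of all test compounds on that plate plus 3 SD, cut at about 35% in these data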;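 also: higher means more dye released from RNA so lower well fluorescence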
ABHD5-PLIN5 inh – ABHD5-PLIN5 interaction inhibitors, primary screen, cell lysate, split luciferase complementation, luminescence. Split G. princeps luciferase complementation, 4 h. Perilipin-5 (Homo sapiens) + 1-acylglycerol-3-phosphate O-acyltransferase ABHD5 (Homo …. inhibition, % at 4 µM. 360,000 tested, 0.78% active;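 active = inhibition above the mean inhibition across every tested compound plus 3 SD, cut at about 22% in these data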
Target sequence (Q00G26 whole entry, looked up): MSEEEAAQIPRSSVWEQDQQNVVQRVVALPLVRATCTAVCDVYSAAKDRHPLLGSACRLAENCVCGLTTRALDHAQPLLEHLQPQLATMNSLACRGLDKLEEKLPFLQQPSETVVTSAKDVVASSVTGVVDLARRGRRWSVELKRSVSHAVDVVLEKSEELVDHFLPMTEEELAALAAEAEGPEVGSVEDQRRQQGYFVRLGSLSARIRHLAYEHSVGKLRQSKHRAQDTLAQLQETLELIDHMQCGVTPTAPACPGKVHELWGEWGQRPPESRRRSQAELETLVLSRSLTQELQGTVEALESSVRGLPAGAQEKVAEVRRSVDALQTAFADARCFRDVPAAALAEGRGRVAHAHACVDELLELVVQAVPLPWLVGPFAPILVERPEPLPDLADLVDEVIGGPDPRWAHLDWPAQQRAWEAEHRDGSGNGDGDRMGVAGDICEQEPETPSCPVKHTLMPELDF
Target sequence (Q8WTS1 whole entry, looked up): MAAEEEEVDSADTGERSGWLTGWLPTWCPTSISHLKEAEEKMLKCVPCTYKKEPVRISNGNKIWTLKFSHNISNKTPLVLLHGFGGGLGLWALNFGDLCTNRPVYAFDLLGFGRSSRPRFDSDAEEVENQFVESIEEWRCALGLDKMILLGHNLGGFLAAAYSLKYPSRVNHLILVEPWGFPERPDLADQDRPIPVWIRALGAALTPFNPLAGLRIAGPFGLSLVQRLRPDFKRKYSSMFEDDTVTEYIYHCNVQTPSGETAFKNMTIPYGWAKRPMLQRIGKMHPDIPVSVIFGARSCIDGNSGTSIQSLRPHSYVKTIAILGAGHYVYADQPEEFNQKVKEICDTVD
TLR4-MyD88 BLA – inhibitors of TLR4-MyD88 association in cells, primary screen, cell-based, HeLa CL3-4, BLA complementation, FRET ratio; Toll-like receptor 4 (Homo sapiens) + Myeloid differentiation primary response protein …; inhibition, % at 8.4 µM; AID 861, 2007; HeLa CL3-4 TLR4/MyD88 BLA complementation; 200,000 tested, 0.18% active; in the data active = inhibition above about 25%
TLR9-MyD88 inh – inhibitors of TLR9-MyD88 association in cells, primary screen, cell-based, CHO, BLA complementation, fluorescence. inhibition, % at 4.98 µM. 340,000 tested, 0.21% active. CCF4 FRET ratio. Toll-like receptor 9 (Homo sapiens) + Myeloid differentiation primary response protein …;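 active = inhibition above the mean over all tested compounds plus 3 SD, cut at about 21% in these data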
PRMT1 FP inh – PRMT1 methyltransferase inhibitors, primary screen, biochemical, fluorescence polarization | recombinant PRMT1, activity-based probe fluorescence polarization | inhibition, % at 2.79 µM | 370,000 tested, 1.3% active | AID 652257, 2013;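 active = inhibition above about 21% made by adding two undisclosed values, limit read from the data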
NOD2-RIPK2 inh – NOD2-RIPK2 binding disruptors in cells, primary screen, fluorescence, CHO cells, BLA complementation. Receptor-interacting serine/threonine-protein kinase 2 (Homo sapiens), O43353. CCF4 ratio. inhibition, % at 4.98 µM. 360,000 tested, 0.38% active. AID 624267, 2012; in the data active = inhibition above about 21%
A number is an active result; . = inactive; / = not tested or not shown; ! = not confirmed by another sample. A selection: hits, their analogues and other compounds. The true share with any hit is near 3.3%.

SMILES	rCAG binder	ABHD5-PLIN5 inh	TLR4-MyD88 BLA	TLR9-MyD88 inh	PRMT1 FP inh	NOD2-RIPK2 inh
CCOc1ccc(/C=N/NC(=O)c2ccccc2O)cc1CN1CC2CC(C1)c1cccc(=O)n1C2 (configuration not stated)	.	.	/	.	.	.
N#Cc1ccc(C(=O)Oc2coc(CSc3ncccn3)cc2=O)cc1	/	/	/	/	.	/
O=C(c1cccc(F)c1)N1CCN(S(=O)(=O)c2ccccc2)CC1	.	.	.	.	.	.
COc1ccc(OC)c(NC(=O)COC(=O)/C=C/c2ccco2)c1	.	.	/	.	23	.
Oc1ccc(N=Cc2ccc(-c3cccs3)s2)cc1	.	.	.	.	38	.
Cc1nc(SC2CC(=O)N(c3cc(Cl)cc(Cl)c3)C2=O)nc2c1CCCC2 (configuration not stated)	.	.	.	.	24.1	.
Cc1ccc(NNC(=O)Nc2ccc(Cl)cc2)nn1	.	.	/	/	24	.
COc1ccc(-c2csc(NC(=O)CSc3nc(C)nc4sc(C(=O)O)c(C)c34)n2)cc1	42	.	/	.	.	.
CC(CCN1CCC(C(O)(c2ccccc2)c2ccccc2)CC1)Oc1cccc(Br)c1 (configuration not stated)	.	/	/	/	.	/
CCCCn1c(N)c(N(CCOC)C(=O)c2cc(-c3ccco3)nc3ccccc23)c(=O)[nH]c1=O	.	.	/	.	.	.
Cc1ccc2nc(/C(C#N)=C/c3ccc(O)c(O)c3)[nH]c2c1	.	.	/	.	27	.
CC(C)OC(=O)N(C)C[C@@H]1OCc2ccccc2-c2c(n(C)c3ccccc23)C(=O)N([C@@H](C)CO)C[C@H]1C	.	.	/	.	.	.
Cc1sc(NC(=O)CSc2n[nH]c(N)n2)c(C#N)c1C	50	.	/	.	.	.
CN(c1ccccc1)c1nc(N)c([N+](=O)[O-])c(N2CCOCC2)n1	.	.	/	.	.	.
Oc1ccc(N2CCN(Cc3cc4c(cc3Br)OCCO4)CC2)cc1	.	.	/	.	23	.
CN(C)c1ccc(/C=C/c2c([N+](=O)[O-])c(=O)n(C)c(=O)n2C)cc1	.	.	/	.	.	.
COc1cc(/C=C(\C#N)c2nc3ccccc3[nH]2)ccc1OC(=O)c1ccco1	.	.	.	.	.	.
O=C(O)c1ccc(-c2nc(-c3ccc(Cl)cc3Cl)cs2)cc1	.	.	.	.	.	.
CCC(C)Sc1cc(-c2nc3ccc(C)cn3c2NCc2ccccc2)ccc1OC (configuration not stated)	.	.	/	.	.	27!
O=C(O)C(Cc1cccs1)c1cccs1 (configuration not stated)	.	.	/	.	.	.
CCOc1ccc(NC(=O)CSc2nccn(-c3ccc4c(c3)OCCO4)c2=O)cc1	.	.	/	.	22	.
COc1cc(C(=O)NCc2nnc(SCC(=O)NC3CCCC3)o2)cc(OC)c1OC	.	.	/	.	.	.
O=C(CNC(=O)c1ccc(Br)cc1)NCC(=O)OCC(=O)c1ccc([N+](=O)[O-])cc1	.	.	.	.	23	.
COc1cc(CC(=O)NC2CCCc3ccccc32)cc(OC)c1OC (configuration not stated)	.	.	/	.	.	92
O=C(O)c1cccc(Nc2ccc3nonc3c2[N+](=O)[O-])c1	.	.	/	.	.	.
SMILES	rCAG binder	ABHD5-PLIN5 inh	TLR4-MyD88 BLA	TLR9-MyD88 inh	PRMT1 FP inh	NOD2-RIPK2 inh
O=c1[nH]c2ccccc2c(O)c1O	.	98	.	.	75	.
CCOc1ccc(/C=C2/SC(=S)N(C(C(=O)O)c3ccccc3)C2=O)cc1OCC (configuration not stated)	.	.	.	.	.	.
CCOc1ccc(N2C(=O)CC(Sc3ccccc3C(=O)O)C2=O)c([N+](=O)[O-])c1 (configuration not stated)	.	.	.	.	68	.
Cc1ccc(Nc2n[nH]c(=S)s2)cc1F	.	.	/	.	22	.
NS(=O)(=O)c1ccc(N=Nc2c[nH]c(=O)c(O)c2)cc1	.	.	/	.	27	.
Fc1ccc(C2=CSC3=NCCN23)cc1	.	.	.	.	.	.
C/C(=N\Nc1cc(-c2ccccc2)nc(-c2ccc(Br)cc2)n1)c1cccc(N)c1	43	.	.	.	.	.
CN(C(=O)COC(=O)CSc1ccc(C(N)=O)cc1[N+](=O)[O-])C1CCCCC1	.	.	/	.	.	.
O=C(Nc1scc(-c2ccccc2)c1C(=O)O)c1ccccc1F	.	.	/	.	.	.
S=P(c1ccc(N2CCOCC2)cc1N1CCOCC1)(N1CCOCC1)N1CCOCC1	.	.	/	.	.	.
COc1ccccc1C(CNC(=O)c1cccc(S(=O)(=O)N2c3ccccc3CC2C)c1)N(C)C (configuration not stated)	.	23	/	.	.	.
Cc1ccc(NCc2nnc(SCC(=O)c3ccccc3)n2Cc2ccco2)c(C)c1	.	.	.	.	24	.
CN1CCOC(=O)/C1=N/Nc1cc(Cl)ccc1Cl	.	.	.	.	.	.
COc1ccccc1N(O)C1CC(=O)N(c2ccc(F)cc2)C1=O (configuration not stated)	.	.	.	.	31	.
CC(=O)Nc1ccc(S(=O)(=O)Nc2cc([N+](=O)[O-])ccc2C)cc1	.	.	.	.	.	.
CC(=O)Nc1cc(OC(C)=O)c2nonc2c1OC(C)=O	.	.	.	.	59	.
Cc1ccc2c(c1)/C(=C/c1ccccc1)C(=O)N2	.	23	/	.	.	.
Cc1ccccc1N1CCN(C2CCCN(C(=O)c3cn4cccc(C)c4n3)C2)CC1 (configuration not stated)	.	.	/	.	.	.
O=C(NCc1ccco1)[C@@H]1CSC2c3ccccc3C(=O)N21 (some centres not stated)	.	.	.	.	21	.
CCOc1ccccc1/C=C(\C(=O)O)c1ccc(S(=O)(=O)N2CCCCC2)s1	45	.	/	.	.	.
CCOC(=O)CN1C(=O)C(=O)N(Cc2ccccc2F)C1=O	.	.	/	.	.	.
Cc1ccc(S(=O)(=O)NN2C(=O)/C(=C/c3cccc(F)c3)SC2=S)cc1	75	.	/	.	.	.
COc1ccccc1CNCCS(=O)(=O)NCc1ccccc1	.	.	/	.	.	.
CC(NC(=O)Cn1ncc(Cl)c(Cl)c1=O)C12CC3CC(CC(C3)C1)C2 (configuration not stated)	/	.	.	23	/	66
COC(=O)c1ccc(/C=N/n2c(C)nc3ccccc3c2=O)cc1	.	.	/	.	.	.
N#CCc1c(C#N)c(N)nc(N2CCCC(CO)C2)c1C#N (configuration not stated)	.	.	.	.	23	.
COc1ccc(-c2cccc(NS(=O)(=O)c3cc([N+](=O)[O-])c(C)c([N+](=O)[O-])c3)c2)nn1	57	.	/	.	.	.
